{"source": "PubChem BioAssay (NCATS)", "note": "Inconclusive results are not listed. A call without a number means that no potency is given here. Calls of active or inactive are those of the source. The call rests on the fitted dose curve; in most records, active means well fitted inhibition curve with a large enough effect; inconclusive means small, poorly fitted or top-dose-only effect; inactive means no such curve, though single readings can be large or run the other way. Numbered stars: 1 amine (or outer) side, 2 acyl side, 3 side chain; on linkers, the order of the positions; unused ones are H or OH. Bridge positions count the residues as written; N and C are the ends. Square brackets hold non-standard residues; d marks the D form. Peptide text beside a SMILES is read from it. I, II: the chains in the order shown. Actinocin(9to1) = Cc1c2oc3c(C)ccc(C(=O)[*:1])c3nc-2c(C(=O)[*:2])c(N)c1=O; NMeV = CN[C@H](C(=O)O)C(C)C; Sar = CNCC(=O)O"}
{"target": "Protein phosphatase 1D (Homo sapiens) (UniProt O15297)", "sequence (O15297 whole entry, looked up)": "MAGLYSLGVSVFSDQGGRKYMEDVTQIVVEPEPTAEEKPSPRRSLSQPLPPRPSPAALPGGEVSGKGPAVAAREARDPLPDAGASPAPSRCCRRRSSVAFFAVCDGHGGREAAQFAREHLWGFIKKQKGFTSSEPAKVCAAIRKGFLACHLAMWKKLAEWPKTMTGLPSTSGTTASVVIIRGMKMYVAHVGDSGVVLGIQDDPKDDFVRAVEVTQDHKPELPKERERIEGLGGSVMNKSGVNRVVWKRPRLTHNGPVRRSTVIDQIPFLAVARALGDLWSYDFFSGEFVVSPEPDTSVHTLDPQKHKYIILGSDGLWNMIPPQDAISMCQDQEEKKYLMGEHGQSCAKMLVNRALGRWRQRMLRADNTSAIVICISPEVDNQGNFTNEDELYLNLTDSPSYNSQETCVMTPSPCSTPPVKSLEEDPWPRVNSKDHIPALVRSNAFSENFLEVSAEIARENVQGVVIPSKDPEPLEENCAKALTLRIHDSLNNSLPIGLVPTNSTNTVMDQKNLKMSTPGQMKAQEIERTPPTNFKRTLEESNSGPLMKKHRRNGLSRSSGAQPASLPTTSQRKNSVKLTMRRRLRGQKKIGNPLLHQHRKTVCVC", "assay": "RapidFire Mass Spectrometry qHTS Assay for Modulators of WT P53-Induced Phosphatase 1 (WIP1) (AID 1347424)", "conditions": "WIP1 dephosphorylation of phosphopeptide, RapidFire MS; series mostly up to 63 µM", "outline": "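10 nM WIP1 preincubated with compounds 1 hr at room temperature in pH 7.5 Tris buffer with 30 mM MgCl2, 1 mM TCEP; 2 uM VEPPL-pS-QETFS phosphopeptide for 5 min, formic acid quench; dephosphorylated product quantified by RapidFire MS against labelled standard.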"}
{"smiles": "OCc1ccccc1O", "Potency": "inactive"}
{"smiles": "CN(C)CCOc1ccccc1Cc1ccccc1", "Potency": "inactive"}
{"smiles": "C[C@H](O)C(=O)Nc1c(I)c(C(=O)NC(CO)CO)c(I)c(C(=O)NC(CO)CO)c1I", "Potency": "inactive"}
{"smiles": "COc1cc(OC)cc(OC)c1", "Potency": "inactive"}
{"smiles": "CN(C)C(=S)SC(=S)N(C)C", "Potency": "inactive"}
{"smiles": "CCCCOc1cc(C(=O)NCCN(CC)CC)c2ccccc2n1", "Potency": "inactive"}
{"smiles": "COc1cccc(OC)c1C(=O)N[C@@H]1C(=O)N2[C@@H]1SC(C)(C)[C@@H]2C(=O)O", "Potency": "inactive"}
{"smiles": "O=C1[C@H]2CCCC[C@H]2C(=O)N1CCCCN1CCN(c2nsc3ccccc23)CC1", "Potency": "inactive"}
{"smiles": "COc1cc(C(=S)N2CCOCC2)cc(OC)c1OC", "Potency": "inactive"}
{"smiles": "O=C(N/N=C/c1ccccc1O)c1ccncc1", "Potency": "inactive"}
{"smiles": "CCN(CC)C(=O)N1CCN(C)CC1", "Potency": "inactive"}
{"smiles": "CCN(CCCc1ccccc1)CCCc1ccccc1", "Potency": "inactive"}
{"smiles": "COc1cc(N)c(Cl)cc1C(=O)NC1CCN(CCCOc2ccc(F)cc2)CC1OC", "note": "(stereo unspecified)", "Potency": "inactive"}
{"smiles": "COc1cc(/C=C/C(=O)O[C@H]2CC[C@]34C[C@]35CC[C@]3(C)[C@@H]([C@H](C)CCC=C(C)C)CC[C@@]3(C)[C@@H]5CC[C@H]4C2(C)C)ccc1O", "Potency": "inactive"}
{"smiles": "CCN(CC)C(=O)/C(C#N)=C/c1cc(O)c(O)c([N+](=O)[O-])c1", "Potency": "inactive"}
{"smiles": "Cc1c2oc3c(C)ccc(C(=O)N[C@@H]4C(=O)N[C@H](C(C)C)C(=O)N5CCC[C@H]5C(=O)N(C)CC(=O)N(C)[C@@H](C(C)C)C(=O)O[C@@H]4C)c3nc-2c(C(=O)N[C@@H]2C(=O)N[C@H](C(C)C)C(=O)N3CCC[C@H]3C(=O)N(C)CC(=O)N(C)[C@@H](C(C)C)C(=O)O[C@@H]2C)c(N)c1=O", "note": "(I: T[dV]P[Sar][NMeV] / II: T[dV]P[Sar][NMeV]; ester I:1-I:C, II:1-II:C; linker I:N-II:N via Actinocin(9to1))", "Potency": "inactive"}
{"smiles": "O=C(COc1ccc(Cl)cc1)N1CCN(Cc2ccc3c(c2)OCO3)CC1", "Potency": "inactive"}
{"smiles": "NC(=O)C(=O)N/N=C/c1ccc([N+](=O)[O-])o1", "Potency": "inactive"}
{"smiles": "NCCc1ccn[nH]1", "Potency": "inactive"}
{"smiles": "CCCCOc1ccc(OCCCN2CCOCC2)cc1", "Potency": "inactive"}
{"smiles": "CN1CCC(=C2c3ccccc3Sc3ccccc32)CC1", "Potency": "inactive"}
{"smiles": "C=C1C(=C/C=C2\\CCC[C@]3(C)[C@@H]([C@H](C)/C=C/[C@@H](O)C4CC4)CC[C@@H]23)C[C@@H](O)C[C@@H]1O", "Potency": "inactive"}
{"smiles": "CCCCS(=O)(=O)N[C@@H](Cc1ccc(OCCCCC2CCNCC2)cc1)C(=O)O", "Potency": "inactive"}
{"smiles": "CNCC[C@@H](Oc1ccccc1C)c1ccccc1", "Potency": "inactive"}
{"smiles": "COC(=O)CCc1ccc(OCC(O)CNC(C)C)cc1", "note": "(stereo unspecified)", "Potency": "inactive"}
{"smiles": "CC(=O)[C@H]1CC[C@H]2[C@@H]3C[C@H](C)C4=CC(=O)CC[C@]4(C)[C@H]3[C@@H](O)C[C@]12C", "Potency": "inactive"}
{"smiles": "CC[N+](CC)(CCNC(=O)C(=O)NCC[N+](CC)(CC)Cc1ccccc1Cl)Cc1ccccc1Cl", "Potency": "inactive"}
{"smiles": "CCOC(=O)c1cccc(N)c1", "Potency": "inactive"}
{"smiles": "OC[C@H]1O[C@H](O[C@]2(CCl)O[C@H](CCl)[C@@H](O)[C@@H]2O)[C@H](O)[C@@H](O)[C@H]1Cl", "Potency": "inactive"}
{"smiles": "NC[C@H]1O[C@H](O[C@H]2[C@H](O)[C@@H](O[C@H]3O[C@H](CO)[C@@H](O)[C@H](N)[C@H]3O)[C@H](N)C[C@@H]2N)[C@H](N)[C@@H](O)[C@@H]1O", "Potency": "inactive"}
{"smiles": "CC1(C)O[C@@H]2C[C@H]3[C@@H]4CCC5=CC(=O)CC[C@]5(C)[C@@]4(F)[C@@H](O)C[C@]3(C)[C@]2(C(=O)CCl)O1", "Potency": "inactive"}
{"smiles": "CNC(=O)CN(CCN(CCN(CC(=O)[O-])CC(=O)NC)CC(=O)[O-])CC(=O)[O-].O.[Gd+3]", "Potency": "inactive"}
{"smiles": "Cc1ccnc(NS(=O)(=O)c2ccc(N)cc2)n1", "Potency": "inactive"}
{"smiles": "C#C[C@]1(O)CC[C@H]2[C@@H]3CCc4cc(OC5CCCC5)ccc4[C@H]3CC[C@@]21C", "Potency": "inactive"}
{"smiles": "CCN(CC)CCNC(=O)COc1ccc(Cl)cc1", "Potency": "inactive"}
{"smiles": "Cc1cccn2c(=O)c(-c3nnn[nH]3)cnc12", "Potency": "inactive"}
